In article PMC5540273 (PLoS ONE, 2017):

Assays:
[1] = test system: RPS6KA5(Kin.Dom.2-C-terminal)
[2] = test system: T1, RSK1(Kin.Dom.2-C-terminal)
T1 construct: gene RPS6KA1

[3] = test system: T2, RSK2(Kin.Dom.2-C-terminal)
T2 construct: gene RPS6KA3

[4] = test system: T3, RSK3(Kin.Dom.2-C-terminal)
T3 construct: gene RPS6KA2

[5] = test system: SIK2
[6] = test system: T4, SNARK
T4 construct: gene NUAK2

[7] = test system: SNRK
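Further: kd values determined as follow-up on hits from a single-replicate KINOMEscan panel screen.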

Structure (SMILES): Cc1cccc(-c2cc(Nc3ccncc3)c3ccccc3n2)n1 [GSK223675]
- Kd [1]: > 10 µM

Structure (SMILES): Cc1ccccc1-n1cnc2c(N)ncnc21 [SKF-97510]
- Kd [2]: > 10 µM

Structure (SMILES): Nc1nc(-c2nccs2)c(-c2ccnc3ccccc23)s1 [GW693542]
- Kd [3]: > 10 µM

Structure (SMILES): CS(=O)(=O)c1ccc(-c2c(-c3ncn[nH]3)sc(N3CCOCC3)c2C#N)cc1
- Kd [4]: > 10 µM

Structure (SMILES): COc1cc2ncn(-c3cc(OCC4CCCO4)c(C(N)=O)s3)c2cc1OC (centres unmarked) [GSK204607]
- Kd [5]: > 10 µM

Structure (SMILES): CC1=C(C(=O)Nc2cc3cn[nH]c3cc2F)C(c2ccc(C(F)(F)F)cc2)CC(=O)N1 (centres unmarked) [GSK429286]
- Kd [6]: 0.47 µM

Structure (SMILES): Nc1ncnc2[nH]c(-c3ccccc3)nc12 [AH5015]
- Kd [7]: > 10 µM

Structure (SMILES): Cn1cncc1-c1ccc2ncnc(Nc3ccc(OCc4ccccc4)cc3)c2c1 [GW320571]
- Kd [7]: 8.7 µM
